Results on six compounds are retold here after PubChem BioAssay (Tox21).

Assay [1] is described as follows: qHTS assay to test for compound auto fluorescence at 535 nm (green) in HEK293 cells (AID 720680). A general note: qHTS replaces the single test concentration by a dilution series.
Assay [2] is described as follows: qHTS assay to test for compound auto fluorescence at 460 nm (blue) in HEK293 cell free culture (AID 720681). Put shortly:
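Compounds were added to cell-free DMEM with 10% FBS and fluorescence read directly. The blue channel used 405 nm excitation and 460 nm emission, with triamterene as the reference fluorophore.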

Assay [3] is described as follows: qHTS assay to test for compound auto fluorescence at 535 nm (green) in HEK293 cell free culture (AID 720682). Put shortly: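 Measurement is a direct plate read of green fluorescence (485 nm in, 535 nm out) after compound addition to serum-supplemented DMEM lacking cells, with fluorescein used to express intensities.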
A short description of assay [4]: qHTS assay to test for compound auto fluorescence at 590 nm (red) in HEK293 cell free culture (AID 720683). Put shortly:
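Cell-free wells of DMEM with 10% FBS received compound, and intrinsic fluorescence was read at excitation/emission 540/590 nm. Values expressed as equivalence to Rose Bengal sodium.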

Assay [5] in a line: qHTS assay to test for compound auto fluorescence at 590 nm (red) in HepG2 cell free culture (AID 720684). A digest of the protocol:
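Rose Bengal sodium served as the reference for red signal. Test compounds were dispensed into serum-containing MEM (10% FBS) without cells, and plates were read at 540/590 nm.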

Assay [6] in a line: qHTS assay to test for compound auto fluorescence at 460 nm (blue) in HepG2 cell free culture (AID 720685). Put shortly: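 Cell-free plates of MEM plus 10% FBS received 23 nL compound or DMSO vehicle; blue-channel (405/460 nm) intensity scored against triamterene as reference fluorophore.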
A short description of assay [7]: qHTS assay to test for compound auto fluorescence at 535 nm (green) in HepG2 cell free culture (AID 720686).
Assay [8] can be described thus: qHTS assay to test for compound auto fluorescence at 460 nm (blue) in HepG2 cells (AID 720687). A digest of the protocol: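 HepG2 cells in MEM with 10% FBS, attached overnight at 37 C, were exposed to compound or DMSO for 1 hr at 37 C, 5% CO2. Blue fluorescence was read at 405/460 nm, with triamterene as reference fluorophore.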
Assay [9] addresses Glucocorticoid receptor (Homo sapiens) (UniProt P04150). The experiment in a line: qHTS assay to identify small molecule agonists of the glucocorticoid receptor (GR) signaling pathway (AID 720691; active = well fitted activation curve with a large enough effect in the signal ratio in the repeat runs, not every such curve was filed as active; the % refers to the signal ratio). A digest of the protocol: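 A HeLa cervical cancer line expressing GR and a glucocorticoid response element-driven beta-lactamase gene is treated with compounds for 18 h; LiveBLAzer B/G FRET substrate is then applied and fluorescence read.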

For assay [10] the target is unchanged. Kind of assay: qHTS assay to identify small molecule antagonists of the glucocorticoid receptor (GR) signaling pathway (AID 720692; active = well fitted inhibition curve with a large enough effect in the signal ratio in the repeat runs, not every such curve was filed as active; the % refers to the signal ratio; note: potency is the fitted concentration of half-maximal effect). A digest of the protocol:
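GRE-bla HeLa line, dex-stimulated (5 nM final). Compound exposure 18 h, 37 C. Beta-lactamase FRET read after 2 h RT substrate.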

Assay [11] in a line: qHTS assay to identify small molecule antagonists of the glucocorticoid receptor (GR) signaling pathway - cell viability counter screen (AID 720693). Note: nearly all actives have a fitted effect of over 55% in size. Note: potency is the fitted concentration of half-maximal effect.
The nature of assay [12]: qHTS assay for identifying genotoxic compounds that show differential cytotoxicity against isogenic chicken DT40 cell lines with known DNA damage response pathways - Rev3 mutant cell line (AID 743014). Note: nearly all actives have a fitted effect of over 55% in size. Note: potency is the fitted concentration of half-maximal effect.
Assay [13] in a line: qHTS assay for identifying genotoxic compounds that show differential cytotoxicity against isogenic chicken DT40 cell lines with known DNA damage response pathways - Rad54/Ku70 mutant cell line (AID 743015). Note: nearly all actives have a fitted effect of over 60% in size. Note: potency is the fitted concentration of half-maximal effect.
Assay [14] can be described thus: qHTS assay to identify small molecule antagonists of the androgen receptor (AR) signaling pathway - cell viability counter screen (AID 743033; note: nearly all actives have a fitted effect of over 45% in size).
A short description of assay [15]: qHTS assay to identify small molecule antagonists of the androgen receptor (AR) signaling pathway using the MDA cell line - cell viability counter screen (AID 743041; note: nearly all actives have a fitted effect of over 45% in size). A digest of the protocol:
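Cytotoxicity counter screen: MDA-kb2 AR-luc cells, compound + R1881, 16 h, 37C, 0% CO2; CellTiter-Fluor added at 15.5 h, fluorescence read after 30 min.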

A short description of assay [16]: qHTS assay to identify small molecule antagonists of the thyroid receptor (TR) signaling pathway - cell viability counter screen (AID 743064). Note: nearly all actives have a fitted effect of over 50% in size. Note: potency is the fitted concentration of half-maximal effect. A digest of the protocol:
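Compounds were tested on GH3.TRE-Luc cells in the presence of T3 at 1 nM final. Following 23.5 h at 37 °C, cell viability was quantified by CellTiter-Fluor.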

A short description of assay [17]: qHTS assay for identifying genotoxic compounds that show differential cytotoxicity against isogenic chicken DT40 cell lines with known DNA damage response pathways - wild type cell line (AID 743012). Note: nearly all actives have a fitted effect of over 60% in size. Note: potency is the fitted concentration of half-maximal effect. Put shortly:
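300 wt DT40 cells/well; cpd (DMSO) pintool-transferred after ~0.5 h at 37 C/5% CO2; 40 h incubation; CellTiter-Glo added, 30 min RT; luminescence read.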

Assay [18] addresses Androgen receptor (Homo sapiens) (UniProt P10275). The experiment in a line: qHTS assay to identify small molecule antagonists of the androgen receptor (AR) signaling pathway (AID 743035; active = well fitted inhibition curve with a large enough effect in the signal ratio in the repeat runs, not every such curve was filed as active; the % refers to the signal ratio; note: potency is the fitted concentration of half-maximal effect). A digest of the protocol:
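In this cell-based reporter screen, compounds were tested in concentration series against R1881-activated HEK293 cells expressing beta-lactamase under UAS control; after 16 h at 37C, FRET substrate was added and fluorescence read 2 h later.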

Assay [19] shares this target. Kind of assay: qHTS assay to identify small molecule agonists of the androgen receptor (AR) signaling pathway (AID 743036; active = well fitted activation curve with a large enough effect in the signal ratio in the repeat runs, with a control signal flat, not every such curve was filed as active; the % refers to the signal ratio). Put shortly:
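Beta-lactamase under UAS control, stably integrated in HEK293 GripTite cells, reports receptor activation. After 16 h compound treatment, cells received FRET substrate for 2 h at room temperature before fluorescence reading.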

The target is the same in assay [20]. The experiment in a line: qHTS assay to identify small molecule antagonists of the androgen receptor (AR) signaling pathway using the MDA cell line (AID 743042; note: nearly all actives have a fitted effect of over 55% in size; note: potency is the fitted concentration of half-maximal effect). Put shortly: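 MDA-kb2 breast carcinoma cells carrying MMTV-luciferase (AR/GR responsive) were co-treated with compounds and the agonist R1881 for 16 h at 37C. Inhibition read as ONE-Glo luminescence; CellTiter-Fluor fluorescence measured in parallel for cytotoxicity.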

Structures are written as SMILES. Several values for one entry are separate records, joined by “and”; a condition that tells them apart may be missing. Equal entries are not always repeated. Records with an inconclusive call do not appear. A structure can be active in one record and inactive in another. Activity calls are given as the source filed them. Unless noted, calls come from the whole dose curve; as a rule, active = well fitted curve in the direction sought with a large enough effect in the repeat runs; inconclusive = weak or mixed curves; inactive = no such curve, though single readings can be large; an effect the other way counts as inactive or inconclusive. Starred links: 1 amine or outer side, 2 acyl side, 3 side chain; linkers in the order of their positions; H or OH if unused. Positions of bridges follow the written chain, without caps; N, C: chain ends. Non-standard residues stand in square brackets, D forms with d. Residues, ends and D or L forms follow the SMILES beside them. Chains are numbered I, II in the order given. Actinocin(9to1) = Cc1c2oc3c(C)ccc(C(=O)[*:1])c3nc-2c(C(=O)[*:2])c(N)c1=O; NMeV = CN[C@H](C(=O)O)C(C)C; Sar = CNCC(=O)O
% is set by controls: 0 for no effect and ±100 for the full control effect.

Glucocorticoid receptor (Homo sapiens), sequence (P04150 whole entry, looked up): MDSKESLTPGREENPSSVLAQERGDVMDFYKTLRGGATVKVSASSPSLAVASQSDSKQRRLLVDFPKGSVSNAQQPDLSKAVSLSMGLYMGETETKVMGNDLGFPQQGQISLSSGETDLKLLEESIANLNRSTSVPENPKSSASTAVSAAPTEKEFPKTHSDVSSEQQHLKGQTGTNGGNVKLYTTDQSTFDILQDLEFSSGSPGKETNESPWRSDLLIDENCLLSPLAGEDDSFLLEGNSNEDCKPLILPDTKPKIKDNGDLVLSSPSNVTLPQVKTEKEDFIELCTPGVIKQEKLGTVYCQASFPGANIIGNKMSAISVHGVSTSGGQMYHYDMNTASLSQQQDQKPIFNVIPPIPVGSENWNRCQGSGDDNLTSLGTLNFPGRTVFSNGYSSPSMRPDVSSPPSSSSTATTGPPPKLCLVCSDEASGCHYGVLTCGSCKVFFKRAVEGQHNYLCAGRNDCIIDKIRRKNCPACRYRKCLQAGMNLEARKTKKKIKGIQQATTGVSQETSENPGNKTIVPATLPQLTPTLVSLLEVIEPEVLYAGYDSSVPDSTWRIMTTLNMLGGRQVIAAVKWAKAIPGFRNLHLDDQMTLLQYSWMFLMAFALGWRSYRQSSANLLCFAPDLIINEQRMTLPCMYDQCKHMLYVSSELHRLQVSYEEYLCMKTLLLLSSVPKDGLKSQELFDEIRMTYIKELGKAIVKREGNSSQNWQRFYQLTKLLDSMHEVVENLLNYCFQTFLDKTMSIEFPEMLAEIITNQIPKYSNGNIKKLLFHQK
Androgen receptor (Homo sapiens), sequence (P10275 whole entry, looked up): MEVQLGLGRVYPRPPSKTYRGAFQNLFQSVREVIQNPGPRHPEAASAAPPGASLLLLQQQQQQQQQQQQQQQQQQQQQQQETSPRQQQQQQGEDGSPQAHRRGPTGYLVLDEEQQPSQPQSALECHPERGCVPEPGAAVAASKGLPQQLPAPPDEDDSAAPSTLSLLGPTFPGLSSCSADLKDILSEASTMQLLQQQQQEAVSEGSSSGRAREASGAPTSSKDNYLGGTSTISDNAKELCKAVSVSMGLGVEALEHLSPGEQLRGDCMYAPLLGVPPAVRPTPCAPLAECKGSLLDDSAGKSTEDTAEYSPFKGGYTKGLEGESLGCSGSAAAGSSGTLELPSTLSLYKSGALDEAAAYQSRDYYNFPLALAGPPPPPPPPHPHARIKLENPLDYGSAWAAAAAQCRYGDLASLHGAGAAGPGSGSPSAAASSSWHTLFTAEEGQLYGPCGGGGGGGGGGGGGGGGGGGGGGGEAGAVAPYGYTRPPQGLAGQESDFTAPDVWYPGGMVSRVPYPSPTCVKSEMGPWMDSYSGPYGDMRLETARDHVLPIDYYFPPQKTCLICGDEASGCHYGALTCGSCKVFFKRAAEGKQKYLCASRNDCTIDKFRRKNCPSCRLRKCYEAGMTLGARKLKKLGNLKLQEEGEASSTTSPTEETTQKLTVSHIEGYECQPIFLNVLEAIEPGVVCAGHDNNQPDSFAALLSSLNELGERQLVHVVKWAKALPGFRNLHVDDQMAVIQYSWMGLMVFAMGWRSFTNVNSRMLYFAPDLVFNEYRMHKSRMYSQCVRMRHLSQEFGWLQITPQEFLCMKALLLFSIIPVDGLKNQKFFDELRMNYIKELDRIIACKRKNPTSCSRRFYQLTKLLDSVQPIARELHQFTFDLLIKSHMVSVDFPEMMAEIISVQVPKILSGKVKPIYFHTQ

Take `CCCCCCCCCCCCCCCCCl`: the fluorescence, % of fluorescein in assay [1] was -0.0655% [at 18.6 µM] (inactive). The fluorescence, % of fluorescent control in assay [2] is -0.061% [at 18.6 µM] (inactive); in assay [4] it was -0.466% [at 18.6 µM] (inactive); in assay [6] it was -0.0526% [at 18.6 µM] (inactive); in assay [8], -0.0903% [at 18.6 µM] (inactive). Also, in [3], the activity change is -0.0974% [at 18.6 µM, stronger effect = higher value] (inactive). Further, the fluorescence, % of Rose Bengal in [5] was -0.0105% [at 18.6 µM] (inactive). The fluorescence, % of fluorescein control in [7] was -0.0406% [at 18.6 µM] (inactive). The Potency entry in [9], in assay [10], in assay [11], in [12], in [13] and in [14] was “inactive” in each case. In addition, the Potency entry in assay [15] and in assay [16] was “inactive” in each case.

In the case of `CCn1cc(C(=O)O)c(=O)c2cc(F)c(N3CCNC(C)C3)c(F)c21` (configuration not stated), the Potency result in assay [1], in assay [2], in assay [3], in assay [6], in [7] and in [8] was “inactive” throughout. The Potency entry in [9], in assay [10], in [11], in assay [12], in assay [13] and in assay [14] was “inactive” in each case. In addition, the Potency result in assay [15] and in [16] was “inactive” each time. For the same compound, the compound was classed as inactive in assay [4] and in assay [5]. Moreover, in [17], the Potency is 26.6 µM (active).

For `O=C(O)c1cn(-c2ccc(F)cc2)c2cc(N3CCNCC3)c(F)cc2c1=O`, the Potency entry in assay [1], in assay [2], in [3], in assay [6], in assay [7] and in assay [8] was “inactive” throughout. Further, the Potency entry in assay [9], in assay [10], in [11], in assay [14] and in [16] was “inactive” in each case. In addition, the compound was classed as inactive in assay [4] and in assay [5].

With `Cc1c2oc3c(C)ccc(C(=O)N[C@@H]4C(=O)N[C@H](C(C)C)C(=O)N5CCC[C@H]5C(=O)N(C)CC(=O)N(C)[C@@H](C(C)C)C(=O)O[C@@H]4C)c3nc-2c(C(=O)N[C@@H]2C(=O)N[C@H](C(C)C)C(=O)N3CCC[C@H]3C(=O)N(C)CC(=O)N(C)[C@@H](C(C)C)C(=O)O[C@@H]2C)c(N)c1=O` (I: T[dV]P[Sar][NMeV] / II: T[dV]P[Sar][NMeV]; ester I:1-I:C, II:1-II:C; linker I:N-II:N via Actinocin(9to1)), the Potency result in assay [1], in [2], in assay [3], in assay [6], in assay [7] and in assay [8] was “inactive” each time. In addition, the Potency entry in assay [14] and in [19] was “inactive” each time. Moreover, the compound was classed as inactive in assay [4] and in [5]. The Potency is 134 nM (active) in assay [10]; 239 nM (active) and 9.5 nM (active) in [11]; 6.7 nM (active) and 1.1 nM (active) in assay [17]; 7.5 nM (active) and 0.7 nM (active) in [12]; 2.4 nM (active) in assay [13]; 23.9 nM (active) and 1 nM (active) in [18]. Moreover, the Potency in assay [20] was 15 nM (active) and 4.2 nM (active); in assay [16], 6 nM (active) and 0.9 nM (active).

Consider `CC(C)CCOCc1ccccc1`, for which the Potency entry in assay [1], in assay [2], in assay [3], in assay [6], in assay [7] and in assay [8] was “inactive” each time. Also, the Potency entry in [9], in assay [10], in assay [11], in assay [17], in assay [12] and in [13] was “inactive” throughout. Further, the Potency entry in assay [14], in [18], in assay [19], in assay [15], in [20] and in assay [16] was “inactive” throughout. The result in assay [4] and in assay [5] was inactive.

Regarding `CC(=O)Nc1ccc(C(=O)CCl)cc1`, the Potency result in [1], in [2], in assay [3], in assay [6], in assay [7] and in assay [8] was “inactive” each time. Moreover, the Potency entry in [9], in assay [10], in assay [11], in [14], in [19] and in assay [20] was “inactive” each time. Further, the compound was classed as inactive in assay [4] and in assay [5]. The Potency entry in assay [17] is “inactive and 1.72 µM (active)”; in [12], 1.93 µM (active); in assay [13], 1720 nM (active); in assay [16], “inactive and 8.63 µM (active)”.
